Data as given in the supplement of paper PMC12350171.
Structures can show the parent of a compound that is named as a salt. Values without a mark were called inactive.

Columns and labels:
Conditions in all cases: 20 µM
[1] = system: Salmonella enterica typhimurium; test: growth AUC normalised to DMSO control (fraction of control); higher = less growth inhibition, active = hit call of the paper
Summary of the method: (§1)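 Pathogens passaged twice anaerobically were inoculated at a starting OD578 of 0.01 into pre-reduced mGAM plates with drug at 20 μM and 1% DMSO, sealed with breathable membranes. Haemophilus parainfluenzae medium was supplemented with hemin and NAD. OD578 was read hourly for 24 h, with three biological replicates. Growth-curve AUC was computed by the trapezoidal rule up to the exponential-to-stationary transition and normalised to DMSO controls on the same plate.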

Shigella flexneri = test: as above
Summary of the method: as §1

Vibrio cholerae = test: as above
Summary of the method: as §1

[2] = system: Yersinia pseudotuberculosis; test: as above
Summary of the method: as §1

P. vulgatus RND KO = test: growth AUC normalised to DMSO control (median) (fraction of control); higher = less growth inhibition, active = hit call of the paper
Summary of the method: (§2)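 Anaerobic growth was tracked hourly at OD578 for 24 h in 96-well plates of mGAM seeded at OD578 0.01 with each approved-drug library compound at 20 μM and 1% DMSO. Strains had first been passaged twice overnight without oxygen. Three biological replicates were run. The reported median is the area under the curve, calculated by the trapezoidal rule on curves truncated at entry into stationary phase and normalised to vehicle wells on the same plate.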

P. vulgatus WT = test: as above
Summary of the method: as §2

[3] = system: S. enterica typhimurium WT; test: as above
Summary of the method: as §2

[4] = system: S. enterica typhimurium tolC KO; test: as above
Summary of the method: as §2
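Throughout, for growth AUC normalised to DMSO control (median): active when median AUC fell below 0.1.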

SMILES	growth AUC normalised to DMSO control [1]	growth AUC normalised to DMSO control (Shigella flexneri)	growth AUC normalised to DMSO control (Vibrio cholerae)	growth AUC normalised to DMSO control [2]	growth AUC normalised to DMSO control (P. vulgatus RND KO)	growth AUC normalised to DMSO control (P. vulgatus WT)	growth AUC normalised to DMSO control [3]	growth AUC normalised to DMSO control [4]
Cn1cnc([N+](=O)[O-])c1Sc1ncnc2[nH]cnc12 [Azathioprine]	1	0.992	1.01	1.01	0.955	0.92	1.02	0.998
Clc1ccc(CO/N=C(\Cn2ccnc2)c2ccc(Cl)cc2Cl)c(Cl)c1 [Oxiconazole nitrate]	1.02	1.04	1.05	0.983	1.01	1.04	1	0.909
O=C(O)Cc1ccc(-c2ccccc2)cc1 [Felbinac]	1.03	0.977	0.996	0.994	1	1.01	1.01	0.988
CCN(CCCCOC(=O)c1ccc(OC)c(OC)c1)C(C)Cc1ccc(OC)cc1 (stereo unspecified) [Mebeverine hydrochloride]	1.01	1.03	1.02	1.01	1.01	1.01	1	0.934
CCOC(=O)/C=C(C)/C=C/C=C(C)/C=C/c1c(C)cc(OC)c(C)c1C [Etretinate]	1.01	1.03	0.998	1	1.03	1.06	1	0.991
NC[C@H]1CC[C@H](C(=O)O)CC1 [Tranexamic acid]	1	1.01	1.04	1.02	1.04	1.04	1	1
CCCCc1oc2ccccc2c1C(=O)c1cc(I)c(OCCN(CC)CC)c(I)c1 [Amiodarone hydrochloride]	0.999	1.04	1	1.02	1.02	1.06	1.04	1.02
CC(C)c1c(C(=O)Nc2ccccc2)c(-c2ccccc2)c(-c2ccc(F)cc2)n1CC[C@@H](O)C[C@@H](O)CC(=O)O [Atorvastatin]	1.01	1.04	1.04	1.01	1.01	1	0.993	0.994
Cc1cc(C(C)(C)C)c(O)c(C)c1CC1=NCCN1 [Oxymetazoline hydrochloride]	0.997	0.994	1	1	0.994	0.988	1.01	0.985
Cc1nnc(NS(=O)(=O)c2ccc(N)cc2)s1 [Sulfamethizole]	0.985	0.98	0.978	1.01	1	1	0.978	0.984
CCN(CC)C(=O)N1CCN(C)CC1 [Diethylcarbamazine citrate]	0.959	0.973	0.983	0.998	0.995	0.978	0.999	0.995
CCN1CCCC1CNC(=O)c1cc(S(=O)(=O)CC)c(N)cc1OC (stereo unspecified) [Amisulpride]	0.998	1	1.01	0.99	1.02	1.01	1.01	0.995
CC(=O)Oc1cc(C(F)(F)F)ccc1C(=O)O [Triflusal]	0.964	0.949	0.959	0.954	0.979	1	0.995	0.955
COCCCC/C(=N\OCCN)c1ccc(C(F)(F)F)cc1 [Fluvoxamine maleate]	0.992	0.974	0.943	0.993	0.968	0.963	0.991	0.957
N=C(N)NC(=O)Cc1c(Cl)cccc1Cl [Guanfacine hydrochloride]	0.983	0.971	1.02	0.988	1.02	1.04	0.989	0.966
CO[C@@H]1[C@@H](O[C@@H]2O[C@H](C)[C@@H](O[C@H]3C[C@@](C)(O)[C@@H](OC(=O)CC(C)C)[C@H](C)O3)[C@H](N(C)C)[C@H]2O)[C@@H](CC=O)C[C@@H](C)[C@@H](O)/C=C/C=C/C[C@@H](C)OC(=O)C[C@H]1OC(C)=O [Josamycin]	0.937 (active)	0.995	0.0145 (active)	0.971	0.0124 (active)	0.00854 (active)	0.967	0.0649 (active)
CN(C/C=C/c1ccccc1)Cc1cccc2ccccc12 [Naftifine hydrochloride]	1.01	1.01	0.933	1.04	0.996	1.01	0.998	0.932
CCCCOC(=O)c1ccc(N)cc1 [Butamben]	0.994	0.995	0.989	0.937	1.03	1.03	0.998	1.01
CC(C)(C(=O)O)c1ccc(C(O)CCCN2CCC(C(O)(c3ccccc3)c3ccccc3)CC2)cc1 (stereo unspecified) [Fexofenadine hydrochloride]	1.02	1.02	1.04	0.99	1.01	1.01	1.01	1
CC(C)(CO)[C@@H](O)C(=O)NCCCO [(D)-Panthenol]	0.999	1.02	0.998	0.99	0.995	0.979	1	1
O=C(O)CNC(=O)C(CS)Cc1ccccc1 (stereo unspecified) [Thiorphan]	1.02	1.05	1.08	1.01	0.993	1	0.997	0.995
N#Cc1ccc(C(c2ccc(C#N)cc2)n2cncn2)cc1 [Letrozole]	1.01	1	0.989	0.999	1.01	1.01	1.01	1
CC1(C)O[C@@H]2C[C@H]3[C@@H]4CCC5=CC(=O)CC[C@]5(C)[C@@]4(F)[C@@H](O)C[C@]3(C)[C@]2(C(=O)CCl)O1 [Halcinonide]	1	1.03	0.99	1	0.993	1	1.02	0.967
Cc1cc(NS(=O)(=O)c2ccc(N)cc2)no1 [Sulfamethoxazole]	0.983	0.984	0.993	0.991	0.951	0.979	0.967	0.959
C#C[C@]1(O)CC[C@H]2[C@@H]3CCc4cc(OC)ccc4[C@H]3CC[C@@]21C [Mestranol]	0.987	1.01	1.01	1.01	0.968	0.96	0.999	0.988
CCc1cc(Cl)c(OC)c(C(=O)NC[C@@H]2CCCN2CC)c1O [(S,-) Eticlopride hydrochloride]	1	1.01	0.922	0.986	1.06	1.03	1	0.947
CC(=O)[C@@]1(O)CC[C@H]2[C@@H]3C[C@H](C)C4=CC(=O)C=C[C@]4(C)[C@@]3(F)[C@@H](O)C[C@@]21C [Fluorometholone]	1.01	1.03	1.05	1	1	1.01	1	0.987
